Results published in ChEMBL document CHEMBL1961873, “Compounds: GSK PKIS; Assays: Nanosyn kinase panel” (2012).

What was measured:
[1] = biological target: Rho-associated protein kinase 1 (Homo sapiens) (UniProt Q13464); conditions: at 1 µM;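 further: reported values are mean percent inhibition of ROCK1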
[2] = biological target: Rho-associated protein kinase 2 (Homo sapiens) (UniProt O75116); conditions: at 0.1 µM
[3] = biological target: Rho-associated protein kinase 2 (Homo sapiens) (UniProt O75116); conditions: at 1 µM
[4] = biological target: Ribosomal protein S6 kinase alpha-1 (Homo sapiens) (UniProt Q15418); conditions: at 0.1 µM
[5] = biological target: Ribosomal protein S6 kinase alpha-1 (Homo sapiens) (UniProt Q15418); conditions: at 1 µM
[6] = biological target: Ribosomal protein S6 kinase alpha-3 (Homo sapiens) (UniProt P51812); conditions: at 0.1 µM
[7] = biological target: Ribosomal protein S6 kinase alpha-3 (Homo sapiens) (UniProt P51812); conditions: at 1 µM
[8] = biological target: Ribosomal protein S6 kinase alpha-2 (Homo sapiens) (UniProt Q15349); conditions: at 0.1 µM
[9] = biological target: Ribosomal protein S6 kinase alpha-2 (Homo sapiens) (UniProt Q15349); conditions: at 1 µM
[10] = biological target: Ribosomal protein S6 kinase alpha-6 (Homo sapiens) (UniProt Q9UK32); conditions: at 0.1 µM
[11] = biological target: Ribosomal protein S6 kinase alpha-6 (Homo sapiens) (UniProt Q9UK32); conditions: at 1 µM
[12] = biological target: T1, Serine/threonine-protein kinase Sgk1 (Homo sapiens) (UniProt O00141); conditions: at 0.1 µM
T1 sequence (whole entry): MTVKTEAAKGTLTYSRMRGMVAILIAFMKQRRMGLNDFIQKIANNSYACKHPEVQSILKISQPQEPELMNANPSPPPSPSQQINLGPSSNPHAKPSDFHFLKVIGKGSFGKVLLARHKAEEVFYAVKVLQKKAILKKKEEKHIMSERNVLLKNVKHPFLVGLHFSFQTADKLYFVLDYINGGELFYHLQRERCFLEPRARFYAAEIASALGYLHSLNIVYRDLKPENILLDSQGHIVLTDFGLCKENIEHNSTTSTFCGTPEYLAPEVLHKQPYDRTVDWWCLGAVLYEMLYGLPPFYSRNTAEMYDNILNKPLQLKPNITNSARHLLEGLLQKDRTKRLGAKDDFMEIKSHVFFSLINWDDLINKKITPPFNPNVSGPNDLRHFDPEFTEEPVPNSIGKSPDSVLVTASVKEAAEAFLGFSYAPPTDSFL

[13] = biological target: T1, Serine/threonine-protein kinase Sgk1 (Homo sapiens); conditions: at 1 µM
[14] = biological target: T2, Serine/threonine-protein kinase Sgk2 (Homo sapiens) (UniProt Q9HBY8); conditions: at 0.1 µM
T2 sequence (whole entry): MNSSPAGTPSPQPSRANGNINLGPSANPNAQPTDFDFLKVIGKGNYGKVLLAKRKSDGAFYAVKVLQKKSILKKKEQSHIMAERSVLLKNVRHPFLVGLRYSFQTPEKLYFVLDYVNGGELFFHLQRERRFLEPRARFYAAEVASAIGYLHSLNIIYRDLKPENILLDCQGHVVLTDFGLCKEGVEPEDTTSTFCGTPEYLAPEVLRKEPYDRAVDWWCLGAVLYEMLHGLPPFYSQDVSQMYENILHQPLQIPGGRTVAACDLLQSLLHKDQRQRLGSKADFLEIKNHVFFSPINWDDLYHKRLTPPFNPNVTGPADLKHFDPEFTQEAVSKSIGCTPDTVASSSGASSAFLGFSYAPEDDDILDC

[15] = biological target: T2, Serine/threonine-protein kinase Sgk2 (Homo sapiens); conditions: at 1 µM
[16] = biological target: T3, Serine/threonine-protein kinase Sgk3 (Homo sapiens) (UniProt Q96BR1); conditions: at 0.1 µM
T3 sequence (whole entry): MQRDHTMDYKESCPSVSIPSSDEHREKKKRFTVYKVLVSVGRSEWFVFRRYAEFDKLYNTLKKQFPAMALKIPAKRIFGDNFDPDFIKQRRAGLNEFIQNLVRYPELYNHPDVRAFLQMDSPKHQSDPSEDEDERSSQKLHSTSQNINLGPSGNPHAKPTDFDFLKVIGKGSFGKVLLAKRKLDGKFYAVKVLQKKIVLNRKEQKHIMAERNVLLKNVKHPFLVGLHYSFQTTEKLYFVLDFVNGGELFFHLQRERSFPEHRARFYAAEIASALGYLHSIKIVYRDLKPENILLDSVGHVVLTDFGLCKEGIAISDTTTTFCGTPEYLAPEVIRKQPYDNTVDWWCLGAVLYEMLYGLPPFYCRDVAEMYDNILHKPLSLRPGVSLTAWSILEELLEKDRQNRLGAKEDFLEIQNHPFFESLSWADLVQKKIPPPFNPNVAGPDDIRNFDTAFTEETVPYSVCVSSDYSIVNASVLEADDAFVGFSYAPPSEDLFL

[17] = biological target: T3, Serine/threonine-protein kinase Sgk3 (Homo sapiens); conditions: at 1 µM
[18] = biological target: 5'-AMP-activated protein kinase catalytic subunit alpha-1 (Homo sapiens) (UniProt Q13131); conditions: at 0.1 µM
[19] = biological target: 5'-AMP-activated protein kinase catalytic subunit alpha-1 (Homo sapiens) (UniProt Q13131); conditions: at 1 µM
[20] = biological target: 5'-AMP-activated protein kinase catalytic subunit alpha-2 (Homo sapiens) (UniProt P54646); conditions: at 0.1 µM;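 further: mean inhibition measured on the AMPK complex of alpha2, beta1 and gamma1 subunits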
5'-AMP-activated protein kinase catalytic subunit alpha-2 (Homo sapiens), sequence (P54646 whole entry, looked up): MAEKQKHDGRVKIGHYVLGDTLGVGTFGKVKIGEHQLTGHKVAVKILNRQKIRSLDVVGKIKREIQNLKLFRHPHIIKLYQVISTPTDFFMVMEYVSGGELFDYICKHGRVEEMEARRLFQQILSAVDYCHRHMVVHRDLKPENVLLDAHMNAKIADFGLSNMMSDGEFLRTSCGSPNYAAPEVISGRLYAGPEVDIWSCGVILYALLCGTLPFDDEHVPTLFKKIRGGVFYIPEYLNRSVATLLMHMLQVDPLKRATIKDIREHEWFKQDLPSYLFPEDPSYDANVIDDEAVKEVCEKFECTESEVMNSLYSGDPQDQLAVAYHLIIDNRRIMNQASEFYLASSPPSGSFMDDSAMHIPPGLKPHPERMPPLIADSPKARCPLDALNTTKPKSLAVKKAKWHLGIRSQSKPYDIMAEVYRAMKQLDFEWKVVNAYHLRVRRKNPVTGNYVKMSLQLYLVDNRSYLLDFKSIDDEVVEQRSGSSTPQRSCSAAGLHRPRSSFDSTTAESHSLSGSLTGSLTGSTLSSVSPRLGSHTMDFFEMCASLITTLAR

Ribosomal protein S6 kinase alpha-2 (Homo sapiens), sequence (Q15349 whole entry): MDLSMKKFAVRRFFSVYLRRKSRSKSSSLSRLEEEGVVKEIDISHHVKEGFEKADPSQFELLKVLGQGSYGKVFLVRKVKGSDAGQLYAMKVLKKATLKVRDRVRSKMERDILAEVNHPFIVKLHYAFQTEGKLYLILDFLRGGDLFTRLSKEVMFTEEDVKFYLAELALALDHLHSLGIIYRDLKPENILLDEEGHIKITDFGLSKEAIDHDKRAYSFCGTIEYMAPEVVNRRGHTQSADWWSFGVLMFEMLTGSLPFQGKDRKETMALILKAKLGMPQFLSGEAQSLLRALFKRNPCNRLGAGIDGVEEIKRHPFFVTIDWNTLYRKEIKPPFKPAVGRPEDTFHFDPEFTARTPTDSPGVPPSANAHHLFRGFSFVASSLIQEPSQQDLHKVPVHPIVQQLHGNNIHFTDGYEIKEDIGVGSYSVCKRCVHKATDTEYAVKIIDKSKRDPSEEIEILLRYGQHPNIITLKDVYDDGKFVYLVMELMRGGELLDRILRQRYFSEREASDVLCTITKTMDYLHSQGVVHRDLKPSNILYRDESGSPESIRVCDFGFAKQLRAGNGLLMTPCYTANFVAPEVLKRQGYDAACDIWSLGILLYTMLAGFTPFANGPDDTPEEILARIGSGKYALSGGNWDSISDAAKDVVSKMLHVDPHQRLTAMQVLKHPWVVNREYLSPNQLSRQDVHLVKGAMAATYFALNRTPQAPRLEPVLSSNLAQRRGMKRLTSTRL
Ribosomal protein S6 kinase alpha-1 (Homo sapiens), sequence (Q15418 whole entry): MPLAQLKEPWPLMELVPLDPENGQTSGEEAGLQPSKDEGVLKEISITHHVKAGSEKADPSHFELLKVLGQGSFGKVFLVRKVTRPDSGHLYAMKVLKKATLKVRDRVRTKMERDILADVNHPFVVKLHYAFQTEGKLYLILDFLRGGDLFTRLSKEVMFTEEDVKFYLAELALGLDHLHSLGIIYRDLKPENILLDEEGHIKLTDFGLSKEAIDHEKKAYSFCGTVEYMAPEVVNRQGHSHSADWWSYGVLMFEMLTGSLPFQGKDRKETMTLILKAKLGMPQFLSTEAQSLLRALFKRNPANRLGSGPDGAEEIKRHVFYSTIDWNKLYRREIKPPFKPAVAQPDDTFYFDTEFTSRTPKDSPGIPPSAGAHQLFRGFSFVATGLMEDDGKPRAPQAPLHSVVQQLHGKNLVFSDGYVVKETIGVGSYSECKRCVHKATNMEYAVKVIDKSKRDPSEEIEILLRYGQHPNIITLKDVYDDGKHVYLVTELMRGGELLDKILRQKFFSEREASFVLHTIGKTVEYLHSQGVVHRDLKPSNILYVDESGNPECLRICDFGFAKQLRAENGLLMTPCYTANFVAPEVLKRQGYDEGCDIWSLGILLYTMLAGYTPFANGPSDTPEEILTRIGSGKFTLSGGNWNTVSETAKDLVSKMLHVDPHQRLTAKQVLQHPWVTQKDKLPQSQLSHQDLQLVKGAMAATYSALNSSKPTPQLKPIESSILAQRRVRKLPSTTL
Rho-associated protein kinase 1 (Homo sapiens), sequence (Q13464 2-1354 limits assumed): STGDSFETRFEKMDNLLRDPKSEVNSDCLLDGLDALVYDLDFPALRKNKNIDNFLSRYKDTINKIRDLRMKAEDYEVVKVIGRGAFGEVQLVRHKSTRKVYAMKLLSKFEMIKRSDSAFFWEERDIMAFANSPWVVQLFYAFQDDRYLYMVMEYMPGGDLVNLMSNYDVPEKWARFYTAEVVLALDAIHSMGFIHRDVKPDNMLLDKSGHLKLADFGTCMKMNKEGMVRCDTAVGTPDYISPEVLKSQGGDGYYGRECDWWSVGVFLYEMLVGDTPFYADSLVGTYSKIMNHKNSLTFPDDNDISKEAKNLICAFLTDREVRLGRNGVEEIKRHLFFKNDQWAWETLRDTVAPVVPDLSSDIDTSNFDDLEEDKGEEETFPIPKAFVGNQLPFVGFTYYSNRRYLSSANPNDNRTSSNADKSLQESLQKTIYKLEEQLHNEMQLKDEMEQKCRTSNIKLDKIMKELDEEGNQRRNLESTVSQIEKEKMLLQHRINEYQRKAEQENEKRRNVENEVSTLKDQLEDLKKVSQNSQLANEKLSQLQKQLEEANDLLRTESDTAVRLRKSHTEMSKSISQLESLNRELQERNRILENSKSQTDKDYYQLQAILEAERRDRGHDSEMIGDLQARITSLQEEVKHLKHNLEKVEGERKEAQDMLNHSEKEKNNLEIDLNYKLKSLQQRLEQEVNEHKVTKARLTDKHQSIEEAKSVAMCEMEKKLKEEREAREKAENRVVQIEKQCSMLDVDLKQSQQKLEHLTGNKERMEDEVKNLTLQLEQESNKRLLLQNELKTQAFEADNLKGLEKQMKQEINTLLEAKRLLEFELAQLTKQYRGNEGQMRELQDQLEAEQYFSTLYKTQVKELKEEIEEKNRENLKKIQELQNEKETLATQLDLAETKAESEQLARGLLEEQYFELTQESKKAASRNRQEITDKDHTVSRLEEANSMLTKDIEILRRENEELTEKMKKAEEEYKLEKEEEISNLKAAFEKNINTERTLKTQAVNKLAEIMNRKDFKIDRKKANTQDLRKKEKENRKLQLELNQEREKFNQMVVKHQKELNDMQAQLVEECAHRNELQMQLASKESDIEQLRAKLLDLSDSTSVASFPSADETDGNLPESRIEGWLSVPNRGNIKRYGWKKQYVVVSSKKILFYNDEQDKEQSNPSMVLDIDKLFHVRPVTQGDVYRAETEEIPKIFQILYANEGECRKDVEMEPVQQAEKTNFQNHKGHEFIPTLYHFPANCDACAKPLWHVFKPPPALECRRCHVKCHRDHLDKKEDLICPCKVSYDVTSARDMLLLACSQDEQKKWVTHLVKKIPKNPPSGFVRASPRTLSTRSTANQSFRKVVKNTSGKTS
Ribosomal protein S6 kinase alpha-3 (Homo sapiens), sequence (P51812 whole entry): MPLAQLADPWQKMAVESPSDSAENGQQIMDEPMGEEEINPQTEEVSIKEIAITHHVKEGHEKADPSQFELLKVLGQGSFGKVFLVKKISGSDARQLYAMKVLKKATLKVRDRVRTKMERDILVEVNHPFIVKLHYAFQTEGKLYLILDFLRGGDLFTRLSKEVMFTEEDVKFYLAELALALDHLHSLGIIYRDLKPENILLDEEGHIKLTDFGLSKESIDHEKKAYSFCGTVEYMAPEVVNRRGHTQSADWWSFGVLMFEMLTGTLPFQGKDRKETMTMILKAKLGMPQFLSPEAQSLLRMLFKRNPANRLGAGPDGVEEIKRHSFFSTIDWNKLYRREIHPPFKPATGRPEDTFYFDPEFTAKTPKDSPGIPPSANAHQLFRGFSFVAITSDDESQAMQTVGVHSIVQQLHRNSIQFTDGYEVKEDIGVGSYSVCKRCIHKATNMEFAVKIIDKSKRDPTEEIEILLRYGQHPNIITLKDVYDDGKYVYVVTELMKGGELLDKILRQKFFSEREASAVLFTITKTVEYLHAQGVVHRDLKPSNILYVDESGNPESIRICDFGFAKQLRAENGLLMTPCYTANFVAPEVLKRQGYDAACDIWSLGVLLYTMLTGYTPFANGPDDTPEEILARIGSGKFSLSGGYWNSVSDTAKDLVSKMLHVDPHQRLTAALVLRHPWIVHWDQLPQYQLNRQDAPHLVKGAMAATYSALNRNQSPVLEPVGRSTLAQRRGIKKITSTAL
5'-AMP-activated protein kinase catalytic subunit alpha-1 (Homo sapiens), sequence (Q13131 whole entry, looked up): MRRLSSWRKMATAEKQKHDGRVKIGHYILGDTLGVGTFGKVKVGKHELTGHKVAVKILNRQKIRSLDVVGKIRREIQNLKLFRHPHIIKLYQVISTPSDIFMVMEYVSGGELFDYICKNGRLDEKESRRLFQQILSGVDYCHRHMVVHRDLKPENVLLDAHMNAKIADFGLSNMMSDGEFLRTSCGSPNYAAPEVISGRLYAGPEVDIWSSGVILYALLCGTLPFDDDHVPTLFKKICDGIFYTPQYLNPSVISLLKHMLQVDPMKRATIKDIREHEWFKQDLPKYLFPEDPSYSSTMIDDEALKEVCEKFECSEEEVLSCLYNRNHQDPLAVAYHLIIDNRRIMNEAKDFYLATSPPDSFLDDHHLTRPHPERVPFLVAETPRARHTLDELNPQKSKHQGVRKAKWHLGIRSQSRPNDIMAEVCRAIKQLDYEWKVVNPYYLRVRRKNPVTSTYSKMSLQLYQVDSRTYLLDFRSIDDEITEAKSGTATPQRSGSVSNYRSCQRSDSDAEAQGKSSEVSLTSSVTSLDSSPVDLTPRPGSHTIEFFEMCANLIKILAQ

SMILES | inhibition [1] [%] | inhibition [2] [%] | inhibition [3] [%] | inhibition [4] [%] | inhibition [5] [%] | inhibition [6] [%] | inhibition [7] [%] | inhibition [8] [%] | inhibition [9] [%] | inhibition [10] [%] | inhibition [11] [%] | inhibition [12] [%] | inhibition [13] [%] | inhibition [14] [%] | inhibition [15] [%] | inhibition [16] [%] | inhibition [17] [%] | inhibition [18] [%] | inhibition [19] [%] | inhibition [20] [%]
Fc1ccc(-c2nc3n(c2-c2ccncc2)CCS3)cc1 | 4.54 | 2.98 | 5.06 | 3.03 | 2.88 | 1.5 | 1.71 | 3.31 | 4.36 | 2.72 | 3.9 | 3.17 | 4.66 | 2.05 | 4.96 | 1.96 | 2.6 | 2.91 | 2.64 | 4.5
O=C(Nc1n[nH]c2cc(-c3ccccc3)ccc12)C1CC1 | 1.05 | 2.59 | 0.78 | 0.84 | 1.81 | 1.2 | 0.07 | 3.06 | 3.36 | 3 | 3.11 | 2.86 | 5.38 | 1.79 | 1.73 | 4.57 | 3.95 | 3.49 | 4.22 | 4.21
COc1cc(Nc2ncc3c(C)nc(-c4cccc(C(F)(F)F)c4)n3n2)cc(OC)c1OC | 2.39 | 2.6 | 8.14 | 5.19 | 26.7 | 5.91 | 31.8 | 7.09 | 37.1 | 5.57 | 29.1 | 3.85 | 8.66 | -1.55 | 6.37 | 5.08 | 8.49 | 6.54 | 39.2 | 5.38
N#Cc1ccc(Oc2nccc(-c3c(-c4ccc(F)cc4)ncn3C3CCNCC3)n2)cc1 | 4.31 | 2.81 | 4.38 | 0.36 | 1.46 | 1.39 | 1.85 | 2.38 | 3.07 | 0.67 | 0.97 | 2.45 | 2.02 | 7.44 | 3.86 | 2.02 | 3.62 | 2.27 | 3.89 | 3.09
